Our source for the inhibition values is PubChem BioAssay AID1063 (University of Pittsburgh Molecular Library Screening Center, 2008).

The campaign covered roughly 200,000 compounds. About 18,000 (9%) were called active. Rule as the data show it: active = inhibition above about 50%; inactive = the rest. The sample as a whole holds a higher share of actives than the screen did.

This assay in a line: Leishmania major promastigote growth inhibition, primary screen (AID 1063).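 Also: promastigotes grown with compound for 44 hours at 28 °C.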 As to conditions: Leishmania major promastigotes, resazurin fluorescence viability; at 10 µM; active compounds read high.
As for `CC(C)CNC(=O)C(=O)NCc1ccccc1`, the inhibition was -6.83% (inactive).
Turning to `COc1ccccc1-c1n[nH]c2c1[C@H](C)CC[C@H]2C(C)C`, the inhibition was 62.9% (active).
In the case of `CCOc1cc(N2CCOCC2)c(OCC)cc1NC(=O)c1cc(C)nc2ccccc12`, the inhibition is 6.2% (inactive).
Then `CCC1CCCCN1CCCNC(=O)c1cc2c(Cl)nc3ccccc3c2s1` (configuration not stated), with 100% (active); and `Cc1nc(NCCN)c(C#N)c2c1COC(C)(C)C2`, with -6.15% (inactive).
As to `COc1ccc(C(=O)OCC(=O)NCC2CCCO2)cc1[N+](=O)[O-]` (configuration not stated), the inhibition was -1.01% (inactive).
For `COc1ccc(Nc2ncc(F)c(N3CCOCC3)n2)cc1`, the inhibition was 19.7% (inactive).
In the case of `COc1cccc(CNC(=O)c2n[nH]c3ccccc23)c1` it was 6.49% (inactive).
In the case of `N#Cc1ccc(-c2ccc(F)cc2)nc1Sc1ccccc1` it was -13% (inactive).
In the case of `CCOC(=O)Cc1csc(SCc2cc(=O)oc3cc(O)ccc23)n1` it was -10.2% (inactive); in that of `CCOc1ccc2nc(Nc3nc4ccc(NC(C)=O)cc4s3)sc2c1`, 72.1% (active).
`CCN1CCc2nc(NC(=O)c3cc(F)c(F)cc3Cl)sc2C1`: the inhibition was -0.49% (inactive).
`CCCCOc1ccc(C(=O)NN2CCN(C)CC2)cc1`: the inhibition is -6.12% (inactive).
On to `COc1ccccc1N(CC(=O)N1CCCCC1)S(=O)(=O)c1ccccc1`, for which the inhibition was -2.25% (inactive).
Turning to `COc1cc2c(cc1OC)C(Nc1ccc(S(N)(=O)=O)cc1)=NC(C)(C)C2`, the inhibition was -2.7% (inactive).
For `Cc1ccc(CC2CC(=O)N(c3nc(C)cc(C)n3)C2=O)cc1` (configuration not stated), the inhibition is -5.05% (inactive).
Consider `O=C(/C=C/c1ccco1)Nc1cccc(-c2nc3ccccc3[nH]2)c1`, for which the inhibition is 28.8% (inactive).
`CC1CCCCN1S(=O)(=O)c1ccc(C(=O)Nc2nnc(-c3cccs3)o2)cc1` (configuration not stated): the inhibition is 99.6% (active).
For the molecule `O=C(CCCO)N/N=C/c1cc(Br)ccc1O`, the inhibition is 12.7% (inactive).
Regarding `CCSc1nc(C)c(CCOc2cccc(C)c2)c(=O)[nH]1`, the inhibition was -3.36% (inactive).
Consider `COc1ccccc1CCNC(=O)CSc1nnc2ccc(-c3cccnc3)nn12`, for which the inhibition was 1.51% (inactive).
In the case of `Cn1c(N)c(C(=O)COC(=O)/C=C/c2ccc(OC(F)F)cc2)c(=O)n(C)c1=O` it was -9.55% (inactive); in that of `C=C(C)CNC(=S)N/N=C/c1ccccc1OCC(=O)O`, -1.38% (inactive); in that of `CCCN(CC(=O)Nc1ccc(OC)c(OC)c1)CC(=O)Nc1ccc(F)c(F)c1F`, -4.92% (inactive).
Then `O=C(CN1C(=O)/C(=C/c2ccccc2F)Sc2ccccc21)NCc1cccnc1`, with 19.2% (inactive).
Then `COc1ccccc1CNC(=O)c1ccc(SC)cc1OC`, with 66.9% (active); and `Cc1ncn(C23CC4CC(CC(O)(C4)C2)C3)n1`, with -5.82% (inactive).
With `CCCCCCn1c(CN2CCCCC2)nc2c1c(=O)n(C)c(=O)n2C`, the inhibition was 6.89% (inactive).
Then `S=C1SCN(CCN2CCOCC2)CN1Cc1ccccc1`, with 86.7% (active).
In the case of `O=C(ON=C1CCN(S(=O)(=O)c2ccccc2)CC1)c1ccc(Cl)cc1` it was -6.64% (inactive); in that of `CCN(CC)C(=O)Cn1cc(S(=O)(=O)CC(=O)NCc2ccc3c(c2)OCO3)c2ccccc21`, -2.2% (inactive).
Then `COC(=O)c1sc2[nH]c(=S)n(N)c(=O)c2c1C`, with -7.2% (inactive); and `CC1(C)C2CCC1(C)C(OC(=O)c1ccc(O)cc1)C2` (configuration not stated), with 14.5% (inactive); and `Cn1c(C(=O)NCCCN2CCCCC2)cc2sccc21`, with 74.1% (active).
As for `Cc1cccc(N2CCN(c3ccc(NC(=O)/C=C\C(=O)O)cc3)CC2)c1`, the inhibition is -2.44% (inactive).
As to `O=C1NC(c2ccc(-c3ccccc3[N+](=O)[O-])o2)C(C(=O)c2ccc(Cl)cc2)C(O)(C(F)(F)F)N1` (configuration not stated), the inhibition is 57.7% (active).
As for `S=C(NC1CCCCC1)NN1CCOCC1`, the inhibition is -1.39% (inactive).
Then `COc1ccc(/C=N/n2c(C)cc(C)cc2=O)cc1`, with -6.47% (inactive); and `Cc1cccc(-n2c(N)cc(=O)nc2SC(C)C(=O)NC2CCCCC2)c1` (configuration not stated), with 55.9% (active).
On to `CCOC(=O)C1(Cc2cccc(OC)c2)CCN(C(C)COC)CC1` (configuration not stated), for which the inhibition was 2.55% (inactive).
In the case of `CN(Cc1ccccn1)Cc1nc(-c2ccc(Cl)cc2)no1` it was -2.18% (inactive); in that of `COc1ccc(NC(=O)C(C)SCc2ccccc2)cc1` (configuration not stated), -8.12% (inactive).
In the case of `COC(=O)c1c(NC(=O)CN2C(=O)NC(CCc3ccccc3)C2=O)sc2c1CCCCC2` (configuration not stated), the inhibition was 28.1% (inactive).
In the case of `O=C(c1c(Cl)nc2sccn12)N1CCCc2ccccc21` it was -2.07% (inactive).
On to `O=C(COC(=O)c1cnc(Cl)c(Cl)c1)NCc1ccco1`, for which the inhibition is -5.74% (inactive).
`C=CCC1(CC=C)CCCN1C(=O)CC1C(=O)NCCN1Cc1ccccc1OC` (configuration not stated): the inhibition was 2.2% (inactive).
Then `c1cnc(NC2C3CC4CC(C3)CC2C4)nc1` (configuration not stated), with 27.5% (inactive); and `CC(=O)NC1C(Oc2ccc(C=O)cc2)OC(COC(C)=O)C(OC(C)=O)C1OC(C)=O` (configuration not stated), with -1.48% (inactive); and `O=C(O)[C@@H]1CCCN1c1ncnc2sc3c(c12)CCC3`, with -0.86% (inactive).
Consider `COc1ccc(S(=O)(=O)N2CCOCC2)cc1NC(=O)CSc1ncnc2ccccc12`, for which the inhibition is 23% (inactive).
In the case of `CN1CCN(c2ccc(NC(=O)c3ccc4c(c3)OCCO4)cc2Cl)CC1` it was 5.5% (inactive); in that of `CCOC(=O)c1cccc(NC(=O)CN(c2ccc(C)cc2)S(=O)(=O)c2c(C)noc2C)c1`, 22.7% (inactive); in that of `O=C(NCCCN1CCOCC1)c1cc(-c2ccc(Cl)cc2)on1`, 59.5% (active).
`O=C1c2cccnc2C(Nc2ccc(S(=O)(=O)N3CCCCCC3)cc2)N1Cc1ccccc1` (configuration not stated): the inhibition was 54.9% (active).
Turning to `CN1CCN(CC#CCC2(O)c3ccccc3-c3ccccc32)CC1`, the inhibition was -6.57% (inactive).
Then `O=C(CN1CCN(C(=O)c2cccc(F)c2)CC1)Nc1ccccc1F`, with -5.19% (inactive).
Then `CN(CC(=O)Nc1ccccc1F)CC(=O)Nc1ccccc1Br`, with -4.41% (inactive); and `COc1cc2[nH]c(=O)n(CCC(=O)NC3CCN(Cc4ccccc4)CC3)c(=O)c2cc1OC`, with -1.95% (inactive).
Then `O=C(Cc1cccs1)Nc1nnc(C2CC2)s1`, with -7.6% (inactive); and `O=C(/C=C/c1ccc(Cl)c([N+](=O)[O-])c1)c1cccnc1`, with 100% (active); and `CCN(CC(=O)NCCc1ccccc1)S(=O)(=O)c1ccc(C)cc1`, with 48% (inactive).
With `Cc1cc(C)c2nc(SCC(=O)N(C)C3CCS(=O)(=O)C3)cc(C)c2c1` (configuration not stated), the inhibition is 0.72% (inactive).
With `O=C(NCCCN1CCOCC1)c1ccc([N+](=O)[O-])cc1[N+](=O)[O-]`, the inhibition is 57.7% (active).
Then `Cc1ccc(CN2CCN(Cc3cccc(C)n3)CC2CCO)cc1` (configuration not stated), with -2.02% (inactive); and `COc1ccc([N+](=O)[O-])cc1C1NN=C(c2cccc3ccccc23)S1` (configuration not stated), with -6.23% (inactive); and `O=C1N=C(N2CCOCC2)S/C1=C\C=C/c1ccccc1`, with 7.77% (inactive).
Then `COc1ccc(-c2nnc(SC(=O)N3c4ccccc4Sc4ccccc43)o2)cc1`, with 84.1% (active); and `CC1=C(C(N)=O)C(c2sccc2C)n2nnnc2N1` (configuration not stated), with -2.53% (inactive).
Then `COc1ccc(CC(=O)N[C@@H](CCSC)c2nc3ccccc3[nH]2)cc1`, with -4.82% (inactive); and `CCOc1ccc2c(c1)C(c1ccc(C)cc1)=NNC(c1ccc(C)cc1)=N2`, with 17.4% (inactive).
With `CC(C)(C)C(=O)NC(NC(=S)Nc1ccc(S(N)(=O)=O)cc1)C(Cl)(Cl)Cl` (configuration not stated), the inhibition was 2.02% (inactive).
In the case of `COc1ccc(CC(=O)N/N=C(\C)c2ccccn2)cc1` it was 75.9% (active); in that of `CCOC(=O)c1ccc(NC(=O)CSc2ncccn2)cc1`, 0.48% (inactive).
Then `Cc1ccc(-c2cn3cc(C)ccc3n2)cc1`, with 87.7% (active); and `Cn1c(SCC(=O)OC2CCCCC2)nnc1-c1ccc(S(=O)(=O)N2CCCC2)cc1`, with -0.74% (inactive); and `CC1(C)OC(=O)C(=CNC(CO)C(=O)O)C(=O)O1` (configuration not stated), with -4.58% (inactive).
As to `CCOC(=O)/C=c1\s/c(=C\c2ccc(C#N)cc2)c(=O)n1CC(=O)Nc1cccc(C)c1C`, the inhibition is -1.97% (inactive).
Then `Cc1cc(C)cc(NC(=O)Cn2cnc3c(nnn3Cc3ccc(F)cc3)c2=O)c1`, with -2.51% (inactive); and `COc1cc(/C=C(\C#N)C(=O)Nc2ccc3ccccc3c2)c([N+](=O)[O-])cc1OC`, with -8.56% (inactive).
Regarding `COc1ccc(CN2CCC(c3nc4ccc(Cl)cc4[nH]3)CC2)cc1`, the inhibition was 95.6% (active).
In the case of `O=C(NC1CCCCC1)C1CCCN(S(=O)(=O)c2cccs2)C1` (configuration not stated) it was -2.02% (inactive); in that of `Cc1ccc(N(NC(=O)C(C)(C)O)C(=O)c2ccccc2)cc1C`, -3.54% (inactive); in that of `CC(C)CCN1CCN(C/C=C/c2ccco2)CC1CCO` (configuration not stated), 5.83% (inactive).
In the case of `CCN(CC)CC1(O)CCN(C(=O)c2ccc(Cl)c(Cl)c2)CC1` it was 99.6% (active).
`COc1ccc(-n2c(SCC(=O)NCc3cccs3)nnc2-c2ccoc2C)cc1`: the inhibition was 5.39% (inactive).
In the case of `Cc1cc(C(C)(C)C)cc(S(=O)(=O)Nc2ccc(C(=O)O)cc2)c1C` it was -3.3% (inactive); in that of `CCN(C(=O)COC(=O)/C=C/c1nc2ccccc2s1)C1CCS(=O)(=O)C1` (configuration not stated), -2.12% (inactive); in that of `Cc1cccc(C(=O)Nc2ccccc2C(=O)NCc2cccnc2)c1`, -3.01% (inactive).
Then `ClC1(Cl)CC1CSc1ncn[nH]1` (configuration not stated), with 3.37% (inactive).
As to `CC(C)(C)C(=O)CSc1nc2ccccc2o1`, the inhibition is 4.86% (inactive).
`CCCCNC(=O)Nc1c(C)cc(SC#N)cc1C`: the inhibition was -2.51% (inactive).
Consider `O=C(CCCN1C(=O)/C(=C/c2ccco2)SC1=S)Nc1ccccc1`, for which the inhibition was 10.2% (inactive).
